In PubChem BioAssay AID1851 (National Center for Advancing Translational Sciences (NCATS), 2009):
Among all 16,000 compounds or so, about 5,800 (36%) were called active. Another 23% or so got no clear call; they are omitted. Calls follow the shape of the dose curve; as a rule, active = well fitted curve in the direction sought with a large enough effect; inconclusive = small, poorly fitted or top-dose-only effect, or effect the other way; inactive = no such curve, though single readings can be large or run the other way. This is one part of the list.

Molecular target: Cytochrome P450 2C19 (Homo sapiens) (UniProt P33261)
Assay: Cytochrome panel assay with activity outcomes
Settings: recombinant CYP, pro-luciferin dealkylation, luminescence, p450-cyp2c19; series mostly up to 57.1 µM; activity, negative = inhibition: at the top concentration
% is scaled to controls: 0 for no effect and ±100 for the full control effect.

Chain of Cytochrome P450 2C19 (Homo sapiens) (P33261 whole entry, looked up): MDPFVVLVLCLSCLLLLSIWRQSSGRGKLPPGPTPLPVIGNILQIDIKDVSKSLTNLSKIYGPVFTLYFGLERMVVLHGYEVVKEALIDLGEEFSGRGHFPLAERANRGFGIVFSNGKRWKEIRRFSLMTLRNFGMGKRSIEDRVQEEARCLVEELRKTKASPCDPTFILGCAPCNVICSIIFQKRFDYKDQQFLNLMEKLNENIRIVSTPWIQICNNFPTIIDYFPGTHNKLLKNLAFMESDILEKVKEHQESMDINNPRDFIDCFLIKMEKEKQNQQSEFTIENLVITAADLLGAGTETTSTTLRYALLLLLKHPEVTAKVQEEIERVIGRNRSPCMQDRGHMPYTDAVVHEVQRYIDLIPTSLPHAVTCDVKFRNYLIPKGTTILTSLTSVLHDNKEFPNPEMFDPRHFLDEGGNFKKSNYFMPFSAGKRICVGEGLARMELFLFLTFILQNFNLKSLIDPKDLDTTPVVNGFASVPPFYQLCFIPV

Compound | activity, negative = inhibition | AC50
CC1CCN(c2ccc(S(=O)(=O)Nc3cc(C(=O)O)cc(C(=O)O)c3)cc2[N+](=O)[O-])CC1 | – | 3.16 µM (active)
CC(C)NC(=O)N1CCCC2(CCN(C(=O)c3ccco3)CC2)C1 | -17.9% (inactive) | –
CO[C@H]1COC(=O)C/C=C\[C@H](C)COC(=O)[C@@H](C)NC(=O)C/C=C\[C@@H]1C | -31.5% [at 11.4 µM] (inactive) | –
O=c1[nH]c2cc([N+](=O)[O-])c([N+](=O)[O-])cc2[nH]c1=O | -12.4% (inactive) | –
CCOC(=O)COc1c(C=O)cc(Br)cc1OC | – | 6.31 µM (active)
CC(/C=N/NC(=O)c1cccc([N+](=O)[O-])c1)=C\c1ccccc1 | -12% (inactive) | –
Cc1ccc2[nH]c3c(N4CCc5ccccc5C4)ncnc3c2c1 | – | 1.58 µM (active)
Cc1ccc(S(=O)(=O)N(CCCN2CCCC2=O)Cc2cc3c(C)ccc(C)c3[nH]c2=O)cc1 | – | 11.2 µM (active)
O=C(CC(c1ccccc1)c1ccccc1)NCC1CCCO1 (configuration not stated) | – | 14.1 µM (active)
O=P(O)(O)O[C@@H]1O[C@H](CO)[C@@H](O)[C@H](O)[C@@H]1O | 38.5% [at 11.4 µM] (inactive) | –
Cc1ccc(-c2cnc(NC(=O)CCC(=O)N3CCCCC3)n2C)cc1 | -26.8% (inactive) | –
Cc1cccc(Cn2ncc(Cl)c(Cl)c2=O)c1 | – | 8.91 µM (active)
N#CC(CC(=O)O)=C(c1ccccc1)c1ccccc1 | 5.19% [at 11.4 µM] (inactive) | –
O=C(NCc1ccccc1)c1cccc(COc2cccc(Cl)c2)c1 | – | 7.08 µM (active)
O=C1CCC(c2ccccc2)(c2ccccc2)CC1 | 13.2% [at 11.4 µM] (inactive) | –
COCCNC(=O)C1CC(c2cccc(OC)c2)=NO1 (configuration not stated) | -24.6% (inactive) | –
COc1cc(N=c2ssnc2Cl)cc(OC)c1OC | – | 1.12 µM (active)
N#Cc1cccc(-c2nc(NCc3cccnc3)c3ccccc3n2)c1 | -27.2% (inactive) | –
CC(C)CO/N=C1/C[C@@H](O)[C@@H](O)[C@@H]2[C@@H]3C(=O)N([C@@H](C)c4ccccc4)C(=O)[C@H]3CC[C@H]12 | -12.9% [at 11.4 µM] (inactive) | –
NC(N)=[N+]1CCc2ccccc2C1 | 32% (inactive) | –
CCOC(=O)Nc1ccc(C(=O)Oc2ccccc2)c(O)c1 | – | 3.55 µM (active)
CC1(C)CC(=O)c2cn3ncnc3nc2C1 | – | 15.8 µM (active)
COc1cccc(-c2cncnc2NCc2cccnc2)c1 | – | 0.316 µM (active)
Cc1cc(C2(c3cc(C)c(O)c(C(=O)O)c3)OS(=O)(=O)c3ccccc32)cc(C(=O)O)c1O | 12.7% [at 11.4 µM] (inactive) | –
N#C/C(=C\c1cccs1)C(=O)NCC1CCCO1 (configuration not stated) | -16.4% (inactive) | –

Compound | activity, negative = inhibition | AC50
CCNC(=S)NNC(=O)Cc1ccccc1 | -16.7% (inactive) | –
CCOC(=O)c1sc(N(Cc2ccccc2)C(=O)CN2C(=O)CN(C)C2=O)nc1C | – | 15.8 µM (active)
O=C(O)c1ccccc1-c1ccccc1C(=O)Nc1ccc2c(c1)Cc1ccccc1-2 | 37.2% [at 11.4 µM] (inactive) | –
Cc1ccc(CSC(N)=Nc2ccccc2)cc1C | – | 2 µM (active)
C/C(=N\N=C1\NC(=O)CC(C(=O)O)S1)c1cccs1 (configuration not stated) | 22.1% (inactive) | –
CNC(=S)Nc1ccc(Nc2ccccc2)cc1 | – | 5.62 µM (active)
CN(C)CCCN=c1c2ccccc2n(C)c2[nH]c(=O)n(C)c(=O)c12 | 31% [at 11.4 µM] (inactive) | –
O=C(c1cccc(F)c1)N1CCC[C@@]2(CCN(C(c3ccccc3)c3ccccc3)C2)C1 | 10.6% (inactive) | –
COc1ccc(O)c(/C=N/NC(=O)CSc2nnc(C)n2-c2ccccc2)c1 | -22.6% (inactive) | –
CNC(=O)c1nnn(Cc2ccccc2)c1NC(=O)C(F)(F)F | -10.7% (inactive) | –
CCNC(=S)NNC(=O)c1cc(C2CC2)nc2ccccc12 | – | 28.2 µM (active)
COc1ccccc1/C=C/C=N/N1CCN(Cc2cccc3ccccc23)CC1 | – | 14.1 µM (active)
C/C(=N/NS(=O)(=O)c1ccc(C)cc1)c1cccc(NC(=O)c2cccc(Cl)c2)c1 | – | 2 µM (active)
CC(C)=CCC/C(C)=C/CO/N=C1/C[C@@H](O)[C@@H](O)[C@@H]2[C@@H]3C(=O)N(C(C)(C)C)C(=O)[C@H]3CC[C@H]12 | 12.2% [at 11.4 µM] (inactive) | –
COc1ccc(CNc2ncncc2-c2cccc(C#N)c2)c(OC)c1 | – | 5.01 µM (active)
CNC(=O)[C@H]1O[C@H](n2cnc3c(NCc4cccc(I)c4)ncnc32)[C@@H](O)[C@@H]1O | 11.7% (inactive) | –
COc1ccc2[nH]cc(CCNc3ccnc(-c4ccc5c(c4)OCO5)n3)c2c1 | – | 0.631 µM (active)
C=CCN=C(NC#N)SCc1ccccc1 | – | 14.1 µM (active)
COC(=O)[C@@]1(Cc2ccccc2)[C@H]2c3cc(C(=O)N4CCCC4)n(Cc4ccccn4)c3C[C@H]2CN1C(=O)c1ccccc1 | – | 10 µM (active)
N#C/C(=C\Nc1ccccn1)C(=O)C1CC1 | -23.3% [at 11.4 µM] (inactive) | –
CCOc1ccc(C(=O)Nc2ccccc2N2CCCC2)cc1 | – | 15.8 µM (active)
CN(C)Cc1ccccc1-c1ccc2ncnc(NCc3ccccc3)c2c1 | – | inactive
O=C(/C=C\C=C/c1ccc2c(c1)OCO2)N1CCCCC1 | -43.6% [at 25.6 µM] (inactive) | –
COc1ccc(-c2noc(C3CCCN(C(=O)c4ccccc4OC)C3)n2)cc1OC (configuration not stated) | – | 11.2 µM (active)
N[C@H](C(=O)O)c1nn[nH]n1 | 29.8% (inactive) | –

Compound | activity, negative = inhibition | AC50
CCOC(=O)c1cccc(NC(=O)COc2ccc([N+](=O)[O-])cc2)c1 | – | 3.55 µM (active)
COc1ccc([C@H](O)c2ccccn2)cc1 | -15.9% [at 11.4 µM] (inactive) | –
O=C(N/N=C/c1c(Nc2cccc(C(F)(F)F)c2)nc2ccccn2c1=O)c1ccccc1 | – | 7.08 µM (active)
COc1ccc(C(=O)N2CCC3(CC2)CN(Cc2ccc(C#N)cc2)C3)cc1 | -27.6% (inactive) | –
NCCSS(=O)(=O)CCN | 4.15% [at 11.4 µM] (inactive) | –
O=c1cc(-c2ccccc2)oc2cc(O)cc(O)c12 | – | 0.794 µM (active)
Cn1c(=O)c(-c2cc(F)cc(F)c2)nc2cncnc21 | -31.9% (inactive) | –
Cc1ccc(C(=O)N/N=C\c2cccn2C)cn1 | 18.1% (inactive) | –
CC(C)COP(=O)(OCC(C)C)C(O)c1ccccc1F (configuration not stated) | -5.54% (inactive) | –
COc1cccc(-c2cncnc2NCc2cccs2)c1 | – | 0.631 µM (active)
S=c1[nH]nc(CSCc2ccccc2Cl)n1-c1ccccc1 | – | 0.708 µM (active)
c1ccc(-c2nnc(SCCC3OCCCO3)o2)cc1 | – | 5.01 µM (active)
Cn1c(SCC(=O)N/N=C/C=C\c2ccco2)nc2ccccc21 | – | 14.1 µM (active)
COc1ccc(-n2c(C)n[nH]c2=O)cc1 | -15.4% (inactive) | –
C=CCOC(=O)/C(=C\c1cccc2ccccc12)NC(=O)c1ccccc1 | – | 0.398 µM (active)
CCNc1ncc2nc(-c3cc(F)cc(F)c3)c(=O)n(C[C@H]3CCCO3)c2n1 | -29.6% (inactive) | –
COc1cc2nc(N3CC=[N+](C(=O)c4ccco4)CC3)nc(N)c2cc1OC | -4.4% (inactive) | –
CCOC(=O)c1c(C)c(C(=O)N2CCCCCC2)c(C)n1C | – | 7.08 µM (active)
CCNc1ncc2nc(-c3ccccc3)c(=O)n(C3CC3)c2n1 | -28.2% (inactive) | –
COCCNc1ncnc2ccc(-c3c(C)noc3C)cc12 | – | 10 µM (active)
Cc1cc(C(=O)CSc2nnc(N)s2)c(C)n1CCc1ccc(F)cc1 | – | 0.794 µM (active)
CCCCOC(=O)CCc1c(C)[nH]c(=O)c(C#N)c1C | – | 10 µM (active)
CNc1nc(-c2ccoc2)nc2ccccc12 | -19.4% (inactive) | –
CCN=C1NN=C(c2ccc(C)cc2)CS1 | – | 10 µM (active)
O=C(c1ccncc1)N1CCC[C@@]2(CCN(c3ccccc3)C2)C1 | 3.46% (inactive) | –

Compound | activity, negative = inhibition | AC50
O=S(=O)(c1ccccc1)N1CCC[C@@]2(CCN(c3ccccc3)C2)C1 | – | 0.316 µM (active)
COc1cc(NC(=O)c2cc3nc(-c4ccccc4)cc(-c4ccccc4)n3n2)cc(OC)c1OC | – | 6.31 µM (active)
Cc1ccccc1C(=O)NC(=S)NCC(=O)c1ccccc1 | – | 4.47 µM (active)
O=C(O)c1cc2cc(Cc3cccnc3)ccc2o1 | 34.7% (inactive) | –
Nc1nc(N)c(-c2cccc(C(F)(F)F)c2)c(Cc2cccc(C(F)(F)F)c2)n1 | – | 2.51 µM (active)
Cc1cccc(NS(=O)(=O)c2c(C)n[nH]c2C)c1 | – | 7.08 µM (active)
C[C@H](C(=O)c1ccncc1)c1ccccn1 | -37.2% [at 11.4 µM] (inactive) | –
NCCC(=O)O | 20.3% (inactive) | –
COCCNc1cc(-c2c(C)noc2C)ncn1 | -0.798% (inactive) | –
COc1ccc(-n2c(C)nn(C)c2=O)cc1 | 14.2% (inactive) | –
O=C(O)CCC(=O)c1ccc(Cl)cc1 | 22.7% [at 11.4 µM] (inactive) | –
CCCCOC(=O)c1ccc(O)cc1 | – | 6.31 µM (active)
O=C(O)/C=C\C(=O)Nc1ccc2c(c1)-c1ccccc1C2 | -24.1% [at 11.4 µM] (inactive) | –
CCOc1cc(CNCCc2ccc(S(N)(=O)=O)cc2)cc(Cl)c1OCc1ccccc1 | – | 3.55 µM (active)
Cc1cccc2c(SCC(=O)NCC3CCCO3)nc(-c3ccc(F)cc3)nc12 (configuration not stated) | – | 1.26 µM (active)
OCCSCc1cc(Cl)cc(Cl)c1O | -25.3% [at 11.4 µM] (inactive) | –
CCC(=O)Nc1ccccc1C(=O)OCC(=O)c1cccc2ccccc12 | – | 4.47 µM (active)
CO[C@@H]1COC(=O)CCC[C@@H](C)[C@H](OC)COC(=O)CCC[C@H]1C | 5.51% [at 11.4 µM] (inactive) | –
COc1ccc(N(C)C(=O)c2ccc3nc(-c4ccccc4)c(-c4ccccc4)nc3c2)cc1 | – | 8.91 µM (active)
CN(C)c1nccc(N(Cc2ccccc2)Cc2ccccc2)c1C#N | – | 4.47 µM (active)
Cc1ccc(Nc2ccc(-n3ccnc3)nn2)cc1C | – | 0.0501 µM (active)
Clc1ccccc1-c1cc(NCc2cccnc2)ncn1 | -38% (inactive) | –
